85 sequences from PubChem BioAssay AID1159506 (National Center for Advancing Translational Sciences (NCATS), 2015) can be followed below.

In all, about 59,000 sequences were measured (the read-out: median about -0.00055, lowest 2% from about -2 on). The full list was thinned out, with the lowest values kept by preference.

This test is described as follows: Identification of proteins required for the processing of the EWS-FLI1 nascent transcript.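 Further: robust z of luciferase light less the median z of siRNAs with the same seed.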 Particulars: TC32 Ewing sarcoma NR0B1-luc vs CMV-luc (EWS-FLI1 target promoter against control promoter), 48 h; screened at 20 nM (by protocol). The gist of the method:
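TC32 Ewing sarcoma cells carrying NR0B1-promoter or CMV-promoter luciferase reporters were reverse-transfected with single siRNAs at 20 nM, three per gene genome-wide. Luminescence was read after 48 h and normalized to non-targeting controls.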
UUCUGCUUCAUGUUGAGCC against RECQL4 registered a seed-corrected z-score of -0.111.

UCUUUGAGAAUGUCAAGCU against TIMM44 displayed a seed-corrected z-score of 0.11.

In turn, UCAGGUGCAAUUGGGAGCU against TCEB1P3 showed a seed-corrected z-score of -2.71.

In the case of UUCAGCACCACGCAGUUGC against C12orf65, the seed-corrected z-score was 0.924.

As to UUCGAGUGAAGACAGAAUC against ZNF318, the seed-corrected z-score is -2.15.

The sequence AGAGUGACCAGUCCGGUAG against CIDEA showed a seed-corrected z-score of 0.43.

For the sequence UCUACUUCUGUGGAUACUC against TALDO1, the seed-corrected z-score was 0.332.

UUUGUAGUUGUUCCCAUGC against TTPA displayed a seed-corrected z-score of -0.714.

UUGGUAAACAUCUCCAGGC against TRIM63: the seed-corrected z-score was found to be 1.24.

UAACUCAUCAACUUUAUCG against CHMP4B showed a seed-corrected z-score of -0.576.

Take AAUGUAUCAAGUAUGUCGG against C16orf62: the seed-corrected z-score was -2.25.

Turning to UGACAUACCAGAGGAAGUG against PLEKHH1, the seed-corrected z-score was -0.0437.

AAUAGUUAUUUUGUUGAGC against C6orf52 came in with a seed-corrected z-score of -0.622.

As to UUAUAUUCAUCCUUGUGAC against CRKL, the seed-corrected z-score amounted to 0.239.

With UCGUCUUCGCUUUAUAUCC against EFR3A, the seed-corrected z-score is -3.4.

As to UGUUCUUGAACUGUAGUAC against RNF40, the seed-corrected z-score was 0.119.

With UCUCUAACUUCGACCCUCU against C19orf68, the seed-corrected z-score is 0.527.

Regarding ACAUAUAUAAGAAUAUCGG against ARL3, the seed-corrected z-score is -0.177.

UUAAGUUGAUCUGUACUGC against FAM117B registered a seed-corrected z-score of -0.0872.

In turn, UCUCGAUUGAGGGUGGUUG against FLRT3 returned a seed-corrected z-score of 0.383.

With UGGGUGUUCAUGACCUGCC against LMF1, the seed-corrected z-score is -2.6.

As to UGUCUAACAAAUGUGGAGC against ZNF548, the seed-corrected z-score worked out at 0.841.

For the sequence UAUCUAGUAGUAGUUCACC against CAB39, the seed-corrected z-score turned out to be 0.229.

In the case of UCCCAAGUCGCUCAAGUUC against LOC389834, the seed-corrected z-score is 0.29.

UUGGUAUCGAUUUUCUACC against ATRN showed a seed-corrected z-score of -0.607.

In turn, AAACAGACCACCUCGUAGG against MTUS2-AS1 displayed a seed-corrected z-score of 0.795.

Sequence UGUCAUCCCAUCAAUGACU against PPIC registered a seed-corrected z-score of -0.679.

AAAGUUGCUAUGAAGCGAG against PSMA8 showed a seed-corrected z-score of -2.62.

Sequence AGUUGUCCAAUGCAGAUGU against ZDHHC24 gave a seed-corrected z-score of -0.264.

For the sequence UCUUGUCGUAGUUCGUGGG against DUS3L, the seed-corrected z-score is -2.02.

Sequence UCUUGUCCAAGACUCCUUC against SMTN registered a seed-corrected z-score of -0.516.

Regarding UAUGACAUCGGAGACCUUC against MEN1, the seed-corrected z-score is 0.259.

Regarding UUCUGCCCAAGUACAAUGG against C16orf52, the seed-corrected z-score was -2.07.

Take UCCGAGUCAAUACUGUAUC against UIMC1: the seed-corrected z-score was determined as 0.162.

The sequence AGUGGAGUUAGAUAGUUGG against KDM6A returned a seed-corrected z-score of -4.37.

Turning to UAAUUGAGGGAGCAAAGGC against FAM53A, the seed-corrected z-score is -0.541.

As for UAUCCGAUCACCACUCUCC against MYOM3, the seed-corrected z-score is -0.29.

Take UACAUGGUAAUAACUUUUC against MARCKS: the seed-corrected z-score came to -0.217.

For ACUGCUUUCCUUAAAAUCC against CCDC40, the seed-corrected z-score was -3.74.

UUCAUGACAAAGCUUGACC against PFN1P3: the seed-corrected z-score was -0.053.

With UAGAGGACCUUCAUGUUGU against THY1, the seed-corrected z-score was 0.624.

ACAGUUGCAACUUCCAUGC against KCND2 showed a seed-corrected z-score of -2.77.

In the case of UCCCGUUCAAUCUCCCACC against RNF113B, the seed-corrected z-score is -0.595.

UGGCGCUUGAUUGGAACUC against UNC5B-AS1 showed a seed-corrected z-score of -0.56.

Sequence UGAAGGUUUGGAGCAAACU against RPL15P17 gave a seed-corrected z-score of 0.127.

AGAGUUAAUUGGUAUGUCC against GIGYF1 displayed a seed-corrected z-score of 0.0611.

UACAUUCUUGGUUUCAACC against LOC729860 registered a seed-corrected z-score of 1.84.

Turning to AUAGUAAUGCCGGAACAGC against GPR108, the seed-corrected z-score was -2.74.

The sequence UUGCGACUCAUGAAAUGGG against INO80 yielded a seed-corrected z-score of 0.511.

AAUGGGAAAAGAAUUGCUU against IGFBP7-AS1: the seed-corrected z-score is 0.0752.

In turn, AUCACGUUUAUGUCCAUUG against BMPER displayed a seed-corrected z-score of -0.464.

In the case of UAUUUGUCCAGGUAUGGUG against ERRFI1, the seed-corrected z-score amounted to -0.215.

On to UUAUGUAUCAUUGGAACCA against LOC388780, for which the seed-corrected z-score is 0.0558.

For the sequence UAGUUGUCCAACAUUGGUU against ZNF99, the seed-corrected z-score is -3.24.

UCUACAUCAAUCAAAUAUC against DUSP11 came in with a seed-corrected z-score of 1.23.

AUAUGAUUCCCAAUUAAUG against TMEM119 registered a seed-corrected z-score of 1.74.

On to UCAGGGCAAAGUGGGAUGA against OXER1, for which the seed-corrected z-score was -2.06.

For the sequence UUUCAUCUCUCUUAGAUAC against AP3S1, the seed-corrected z-score is -0.346.

UAGUGUACUCUAGAGCCCG against PLEKHG4 returned a seed-corrected z-score of 0.519.

The sequence AUAUUAAGCAGACAACUCC against DIRC2 yielded a seed-corrected z-score of 0.227.

UUUCAUAGUAAUCGUAGAC against LOC728715 came in with a seed-corrected z-score of 0.493.

UUCUGCUUCUGUAUUAUCC against SAP30BP had a seed-corrected z-score of -2.11.

UUUGUGCAUGCUGUCGUUC against TNIP2 came in with a seed-corrected z-score of -0.335.

Turning to UGAACUCCUCUGCAUAUUC against HLA-F, the seed-corrected z-score was determined as 0.183.

Take UUCAUACUGAAGAUUUUCC against ZNF157: the seed-corrected z-score was -0.0023.

Regarding UACUUGUUGAGUGUCUCAG against CXCR1, the seed-corrected z-score is -1.52.

Turning to AAUCUUCGUAAGACUAUCC against C9orf50, the seed-corrected z-score was -2.07.

In turn, AAGUUCAUAAGAUUCCAUG against MGP displayed a seed-corrected z-score of 0.212.

UUUGGAGCAAGUAAUCCCU against ATP5SL showed a seed-corrected z-score of 0.0327.

With UAUACUCCCGCACAUAGCC against PI4KA, the seed-corrected z-score is -0.673.

AUGGUCUUGCCAUCUACCG against RABL2A: the seed-corrected z-score was -2.05.

Turning to UAUCUGAGAGUGAUCCUUC against LRRC47, the seed-corrected z-score is 1.55.

On to UGCCUUUGGAGGAUCUGCG against HLA-F, for which the seed-corrected z-score came out at -0.923.

Consider UUUUAGAAAGUUCAUGUCC against CD69, for which the seed-corrected z-score is 0.737.

UAUGCUCCUCCCGACAAGU against HMGB1P1 came in with a seed-corrected z-score of 0.175.

On to UCUUUGCUAAGCUCGGAGG against RAD51C, for which the seed-corrected z-score was -2.07.

Regarding UGUAUAACCUGGCUCUCUG against FAM45BP, the seed-corrected z-score amounted to -0.888.

In turn, UCAAAGGUCACGGUCAGGA against PRDM15 displayed a seed-corrected z-score of -1.

On to ACAGUUAAGACACCACUCC against FXN, for which the seed-corrected z-score was 1.1.

With UAUAUUAGCGGUAACGGUG against RPL15P3, the seed-corrected z-score was -2.66.

Regarding AUAGGGUAUAGCUCCAGUC against CIART, the seed-corrected z-score is 1.2.

In turn, UUGGGUUCGAUAUCUGCUU against CALML4 yielded a seed-corrected z-score of 0.413.

On to UGUCGAAACAGGAGGCGCU against ZNF579, for which the seed-corrected z-score was -1.11.

Take UCUAGGCUCAGCAAUGACU against CD19: the seed-corrected z-score was 0.138.

For the sequence UCAGGUUCUUUGUCUGACC against IRS1, the seed-corrected z-score was -1.53.
